Screening results: PubChem, several laboratories
Hits are enriched below; roughly 4% of the tested compounds scored in any of these assays.
RecA intein inh – Mtb RecA intein splicing inhibition | inhibition, % (test concentration not listed) | P9WHJ3 | AID 2221 | cell-free RecA intein splicing, fluorescence | 0.75% of 290,000 active; in the data active means inhibition above about 30%; inconclusive means no clear call, values can overlap the other calls;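 further: 0% = vehicle wells and 100% = reference inhibitor control wells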
Target sequence (P9WHJ3 whole entry, looked up): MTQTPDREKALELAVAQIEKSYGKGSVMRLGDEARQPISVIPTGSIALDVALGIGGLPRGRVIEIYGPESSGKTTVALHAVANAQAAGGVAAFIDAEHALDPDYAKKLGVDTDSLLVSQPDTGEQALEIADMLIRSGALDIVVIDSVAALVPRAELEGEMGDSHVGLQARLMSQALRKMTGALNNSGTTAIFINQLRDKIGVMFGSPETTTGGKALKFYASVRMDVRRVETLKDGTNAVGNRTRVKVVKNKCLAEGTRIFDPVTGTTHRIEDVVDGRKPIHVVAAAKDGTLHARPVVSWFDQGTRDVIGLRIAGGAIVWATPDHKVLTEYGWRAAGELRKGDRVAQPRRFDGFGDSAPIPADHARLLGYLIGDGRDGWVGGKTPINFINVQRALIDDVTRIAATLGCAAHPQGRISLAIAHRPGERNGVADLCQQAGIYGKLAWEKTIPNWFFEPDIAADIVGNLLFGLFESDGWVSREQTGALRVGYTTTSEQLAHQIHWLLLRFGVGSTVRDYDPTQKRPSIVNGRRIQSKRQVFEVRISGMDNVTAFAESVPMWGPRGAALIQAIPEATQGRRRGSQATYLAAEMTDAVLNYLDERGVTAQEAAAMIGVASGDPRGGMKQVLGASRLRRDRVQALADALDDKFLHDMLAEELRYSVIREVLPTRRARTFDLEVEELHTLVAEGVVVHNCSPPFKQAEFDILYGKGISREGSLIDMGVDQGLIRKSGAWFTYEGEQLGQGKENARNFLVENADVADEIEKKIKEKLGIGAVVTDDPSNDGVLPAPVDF
FBA Mtb inh – inhibitors of M. tuberculosis fructose-bisphosphate aldolase | P9WQA3 | AID 588726 | 2.3% of 360,000 active | purified M. tuberculosis FBA, fluorescence read-out | inhibition, % at 1 µM; in the data active means inhibition above about 27%;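 further: 0% = vehicle and 100% = reference inhibitor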
Mtb betalactam – beta-lactam sensitization of Mtb H37Rv. 0.27% of 330,000 active. M. tuberculosis H37Rv growth with meropenem, percent inhibition. inhibition, % at 25 µM; call rule not given here;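 further: growth measured after seven days incubation then overnight dye step; 0% = bacteria only wells and 100% = bacteria with antibiotic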
GDH-TPI counter – inhibits GDH-TPI coupling enzymes, artifact for Mtb FBA screen | 1.2% of 360,000 active | AID 588335 | inhibition, % at 4.8 µM | GDH-TPI coupled enzyme counterscreen, NADH absorbance; in the data active means inhibition above about 30%;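 further: 0% = DMSO wells and 100% = wells lacking the enzyme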
Rv3671c inh – inhibits the M. tuberculosis serine protease Rv3671c. inhibition, % at 5.96 µM. 0.048% of 320,000 active. P9WHR9; in the data active means inhibition above about 38%;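 further: extracellular domain of Rv3671c used as enzyme; 0% = enzyme with DMSO and 100% = no enzyme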
UGM FP inh – blocks M. tuberculosis UGM enzyme. inhibition, % at 10 µM. P9WIQ1. 0.06% of 320,000 active. purified UGM, fluorescence polarization probe displacement; in the data active means inhibition above about 10%, passing the limit was not always enough; inconclusive means no clear call, values can overlap the other calls
Numbers without * were called inactive; ? = inconclusive; · = not tested or not shown; + = active, no number.

SMILES | RecA intein inh | FBA Mtb inh | Mtb betalactam | GDH-TPI counter | Rv3671c inh | UGM FP inh
CN(C)c1nc(OCCNC(=O)Nc2ccccc2)nc(N(C)C)n1 | 1 | 1 | -3 | 1 | -3 | 0
CCOc1ccc(NC(=O)CCN2C(=O)c3ccccc3C2=O)cc1 | -2 | -2 | 20 | 4 | -6 | 0
COc1cc(/C=C/C(=O)Nc2ccc(C(C)=O)cc2)cc(OC)c1OC | -4 | 1 | 0 | 45* | -9 | -3
O=C(NCc1cccs1)c1ccc(CS(=O)Cc2cccc(Cl)c2)o1 (stereo unspecified) | -2 | 1 | 3 | -1 | 9 | 1
CCc1ccccc1Oc1nc(NCc2ccccc2)nc2ccsc12 | · | 1 | · | 7 | · | ·
O=c1c(NCCc2ccccc2)c(-c2ccccc2)c1=O | -2 | 0 | 2 | 12 | -2 | -1
CC(C)c1ncc(CO)n1Cc1c(Cl)cccc1Cl | · | -2 | · | 7 | · | ·
COc1ccc2sc(-c3ccc(N(C)C)cc3)c(C#CCCO)c2c1 | · | + | 96 | 19 | -3 | 0
O=C(CN1CCN(Cc2ccccc2Cl)CC1)N/N=C/C=C/c1ccco1 | 1 | -2 | 41 | 61* | 1 | 0
CC(=O)Nc1ccc(N2C(=O)c3cccc(NC(C)=O)c3C2=O)cc1 | · | -2 | 4 | 1 | -5 | -1
COc1cc2ccccc2cc1C(=O)Nc1ccccc1N1CCCC1 | 12 | + | 89 | 3 | -15 | 0
Cc1nc2c(C)cccn2c(=O)c1NC(=O)c1ccc(Br)o1 | -2 | 2 | 0 | 33* | 0 | -2
Cc1cc(C)c2c(N)c(C(=O)Nc3ccccc3Cl)sc2n1 | -2 | 33* | 49 | 6 | 3 | 0
N#Cc1ccc(C=NN2CCCCCC2)cc1 | · | 1 | · | 41* | · | ·
O=[N+]([O-])C(/C=C(\Cl)[N+](=O)[O-])=C1N(Cc2ccc(Cl)nc2)CCN1Cc1ccc(Cl)nc1 | 61* | -14 | 8 | 18 | -1 | 0
CCOC(=O)[C@H]1[C@H]2COc3cc(OC)ccc3[C@@H]2N2C(=O)CN(C)C(=O)[C@@]12C | · | -1 | -6 | -5 | 0 | 0
CCS(=O)(=O)N1Cc2ccccc2CC1C(=O)OCC(=O)Nc1ccc(C)cc1 (stereo unspecified) | 4 | 1 | -8 | 117* | -8 | 0
COc1cccc(CNC(=O)c2cccc(Br)c2)c1 | 0 | 0 | 3 | 8 | 1 | -3
O=C(NCC1CCCO1)c1ccc2c(c1)N(Cc1ccccc1)CCS2 (stereo unspecified) | -6 | 141* | 4 | -8 | 10 | -3
Cn1cc(C(=O)N2CCCCCC2)c(=O)c2cc(S(=O)(=O)N3CCCCC3)ccc21 | -1 | -1 | 4 | 5 | 6 | -5
c1ccc2c(N3CCOCC3)nc(-c3ccncc3)nc2c1 | 2 | -1 | 54 | 33* | 1 | -1
NS(=O)(=O)c1ccc(NC(=S)NNC(=O)c2ccc(Br)o2)cc1 | 3 | 1 | -3 | 33* | 6 | 1
CCN(CC)CCCNc1ccc(-c2nnc(-c3ccc(OCC(C)C)cc3)o2)cn1 | 2 | + | 0 | 24 | 1 | -2
CCc1nc2ccc(C(=O)NCCOc3ccc(OC)cc3)cn2c1N(CC)CCN(C)C | · | 1 | · | 12 | · | ·
O=C(Cn1cc(C(F)(F)F)cc(Cl)c1=O)NCc1ccc(F)cc1 | -1 | -1 | -6 | 5 | -4 | -3
SMILES | RecA intein inh | FBA Mtb inh | Mtb betalactam | GDH-TPI counter | Rv3671c inh | UGM FP inh
CCN1C(=O)[C@H]2[C@@H](c3ccc(-c4cc(C(C)=O)cs4)cc3)N3CCC[C@@]3(C(=O)OC)[C@H]2C1=O | · | 8 | -5 | 40* | -4 | -1
CC1(C(=O)Nc2ccc3c(c2)OCO3)CCN1C(=O)c1ccco1 (stereo unspecified) | · | -3 | · | 0 | · | ·
CCOc1cc(C(C(=O)NCC2CCCO2)N(C(=O)Cn2nnc3ccccc32)c2ccccc2OC)ccc1O (stereo unspecified) | -1 | 4 | -4 | -4 | -1 | -1
O=C(/C=C/N1CCOCC1)c1ccc(-c2ccccc2)cc1 | 2 | -5 | -8 | 38* | -17 | 1
CCOP(=O)(OCC)c1nc(-c2cccc3ccccc23)oc1NCCc1ccc(OC)cc1 | -2 | 168* | 5 | 7 | 7 | -2
CCCC(=O)OCC(=O)Nc1ccc([N+](=O)[O-])cc1C#N | 7 | 2 | 0 | 26 | -7 | 0
Cc1cc(C)c2c(n1)nn1c(NCCCN(C)C)cc(C)nc21 | -163 | + | -3 | 5 | -6 | 0
N#Cc1ncc(-c2ccc3c(c2)OCCOCCOCCOCCO3)nc1C#N | 36* | -1 | 100 | 25 | -13 | 1
CCCc1cc(=O)oc2cc(OC(=O)CN3C(=O)NC4(CCCC4)C3=O)ccc12 | 0 | + | -5 | 16 | 7 | 2
COc1ccc(N=Nc2nc3cc(Br)c(Br)cc3n2C)c(OC)c1 | · | 0 | 68 | 6 | 16 | 34*
CCOc1ccccc1CNC(=O)c1ccc2nc(N3CCOCC3)sc2c1 | -1 | 1 | 16 | -9 | -2 | 1
c1ccc(-c2cc(-c3ccccc3)n3ncnc3n2)cc1 | 1 | 23 | 28 | 4 | 1 | -1
CC1=CC(C#N)(C#N)C(C#N)(C#N)C(c2ccccc2)N1 (stereo unspecified) | 8 | · | 0 | · | 43* | -2
CCCCN(CCO)c1ncnc2sc(-c3ccccc3)cc12 | 0 | 14 | 86 | 31* | -17 | 3
CCCc1cc(C(=O)Cc2ccc(F)cc2)c(O)cc1O | 11 | -2 | 2 | 32* | -7 | 0
CC(=O)Nc1ccc(S(=O)(=O)NCC(=O)Nc2ccc3c(c2)OCO3)cc1 | · | 0 | 1 | 5 | 2 | 2
CSc1ncnc2c1ncn2CCCN1CCN(Cc2c(C)cc(C)cc2C)CC1 | · | 1 | · | 4 | · | ·
Cc1ccc(S(=O)(=O)N2CCN(C(=O)COC(=O)COc3ccc(Cl)cc3)CC2)c(C)c1 | · | 6 | · | 8 | · | ·
COC(=O)C1=CN(C)C=C(C(=O)OC)C1c1ccccc1Cl | -170 | 199* | 0 | 19 | 5 | -3
Cn1c(-c2ccsc2)c(-c2cccs2)c2cc(-c3ccc4cc[nH]c4c3)ccc21 | · | 5 | -3 | 35* | 12 | -1
CS(=O)(=O)c1ccc2nc(NC(=O)c3cc([N+](=O)[O-])cc([N+](=O)[O-])c3)sc2c1 | -3 | -5 | -1 | 15 | 2 | 3
CCOc1ccc(/C(CCC(=O)O)=N/NC(=O)c2cccc(S(=O)(=O)Nc3ccccc3OC)c2)cc1 | · | 4 | -12 | 0 | -10 | 11*
